Experimental findings from PubChem BioAssay (NCI) are described below.

The nature of test [1]: NCI Yeast Anticancer Drug Screen. Data for the rad50 strain (AID 155).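 Also: 0% = growth of vehicle-only cultures of the same strain.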 The conditions noted are these: S. cerevisiae rad50 strain growth inhibition; at 50.0 µM; hits give high values. In outline: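 Compounds were tested on a yeast strain with an engineered DNA damage repair alteration; the reported value is growth inhibition normalised to vehicle treatment.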
The nature of test [2]: NCI Yeast Anticancer Drug Screen. Data for the mec2-1 strain (AID 157). Particulars: S. cerevisiae mec2-1 strain, at 50.0 µM, hits give high values. In outline: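 Yeast mec2-1 mutant treated with compound. Readout: growth inhibition vs vehicle controls.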
Test [3] is described as follows: NCI Yeast Anticancer Drug Screen. Data for the sgs1 mgt1 strain (AID 161).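 Also: 0% = growth of cultures given vehicle only.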 The conditions noted are these: S. cerevisiae sgs1 mgt1 strain, at 50.0 µM, hits give high values. An outline of the steps: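 Test agents were incubated with a DNA-repair-mutant yeast strain. Growth was then read and compared against vehicle-treated controls.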
A short description of test [4]: NCI Yeast Anticancer Drug Screen. Data for the cln2 rad14 strain (AID 165).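 Also: 0% = growth equal to vehicle treated cultures.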 The conditions noted are these: S. cerevisiae cln2 rad14 strain, at 50.0 µM, hits give high values. In outline: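 cln2 rad14 yeast strain; compound exposure; growth inhibition read vs vehicle controls.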
Test [5] is described as follows: NCI Yeast Anticancer Drug Screen. Data for the bub3 strain (AID 167). The conditions noted are these: S. cerevisiae bub3 mutant strain, at 50.0 µM, hits give high values. An outline of the steps: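 Growth of a checkpoint-deficient yeast mutant is measured after compound exposure. Values represent inhibition relative to vehicle.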
Test [6] can be described thus: NCI Yeast Anticancer Drug Screen. Data for the mlh1 rad18 strain (AID 175). Particulars: S. cerevisiae mlh1 rad18 strain growth inhibition; at 50.0 µM; hits give high values. An outline of the steps:
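Yeast w/ defined DNA-repair lesions; compound exposure; growth vs vehicle controls → % inhibition.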

Structures are written as SMILES. About 79,000 compounds went through this panel and 15% of them were active in at least one assay; those are over-represented in the sample as a whole. Values without a mark were called inactive. Active and inactive are the calls of the source. Rule as the data show it: active = growth inhibition above about 70%; inactive = the rest.

Take `CCN(CC)c1cc2oc(=O)cc(C)c2cc1NC(=O)c1cc([N+](=O)[O-])cc([N+](=O)[O-])c1`: the growth inhibition in test [1] was -0.6%; in test [2], -0.7%; in test [3], -2.1%; in test [4] it was -0.4%; in test [5] it was 0%; in test [6], 15.3%.

For `CC(=O)OC1CC(O)CC2=CCC3C4CCC(C(C)(O)C(O)CC5COC(=O)C5C)C4(C)CCC3C21C` (stereo not given), the growth inhibition is 6.8% in test [1]; 5.4% in test [2]; 14.6% in test [3]; 3.45% in test [4]; -32.1% in test [5]; -30.1% in test [6].

In the case of `Cc1ccccc1N=Nc1c(-c2ccccc2)nn(C(=O)CC(=O)Nc2cccc(Cl)c2)c1-c1ccccc1`, the growth inhibition was 60.9% in test [1]; 21.6% in test [2]; 55.5% in test [3]; 34.3% in test [4]; 68% in test [5]; 41.5% in test [6].

In the case of `O=C1CSC(c2cccs2)N1CCN1C(=O)CSC1c1cccs1` (stereo not given), the growth inhibition is 4.65% in test [1]; -2.1% in test [2]; -6.2% in test [3]; -6.75% in test [4]; 1.1% in test [5]; -0.25% in test [6].

Turning to `CN(C)Cc1cccc(-c2ccccc2)c1O`, the growth inhibition in test [1] was 21.8%; in test [2], -4.9%; in test [3] it was 12%; in test [4] it was -15.8%; in test [5] it was 5.3%; in test [6] it was 17.2%.

With `CC1CN(C(=O)Cn2cnc([N+](=O)[O-])n2)CC(C)O1` (stereo not given), the growth inhibition in test [1] was 7.65%; in test [2], 14.2%; in test [3], 2.75%; in test [4], 65.2%; in test [5], 29.8%; in test [6] it was 12.7%.

For the compound `Cc1cc2ccccc2c[n+]1CC(=O)c1ccc([N+](=O)[O-])cc1`, the growth inhibition in test [1] is -4.1%; in test [2], 32.1%; in test [3], 62%; in test [4] it was -1.85%; in test [5], 7.35%; in test [6], 51.7%.

Regarding `CCOC(=O)C(C(=O)OCC)C(=O)C(C)(C)C`, the growth inhibition in test [1] is 25.8%; in test [2] it was 0.3%; in test [3] it was 0.7%; in test [4] it was 11.2%; in test [5], 30.5%; in test [6] it was 18.9%.

In the case of `c1ncn(Sn2cncn2)n1`, the growth inhibition was -13.2% in test [1]; -6.9% in test [2]; -4.25% in test [3]; -23.8% in test [4]; -5.9% in test [5]; -0.85% in test [6].

Take `COc1ccc(/C=N/Nc2nc(C)c(C)s2)cc1`: the growth inhibition in test [1] was 30.9%; in test [2], 18.4%; in test [3] it was 53.4%; in test [4], 11.4%; in test [5], 7.35%; in test [6], 55.8%.

As for `O=S(=O)(O)c1cccc2c1oc1ccccc12`, the growth inhibition in test [1] was 8.85%; in test [2] it was -37.4%; in test [3], -3.75%; in test [4], 19%; in test [5] it was -10.1%; in test [6] it was -19%.

As for `c1ccc2c(c1)C1c3ccccc3C2C2OC12` (stereo not given), the growth inhibition was 14.2% in test [1]; 1.5% in test [2]; -4% in test [3]; -2.9% in test [4]; -10.1% in test [5]; 34.4% in test [6].

Regarding `Cc1cccc2c1Oc1ccccc1C2N1C(=O)c2ccccc2C1=O` (stereo not given), the growth inhibition in test [1] is 6.65%; in test [2], 2.5%; in test [3] it was 4.9%; in test [4], 25.4%; in test [5], 9.95%; in test [6], 6.35%.

In the case of `COC(=O)N1c2ccccc2[C@@H](O)[C@@H]1OC`, the growth inhibition in test [1] was 14.4%; in test [2] it was 11.7%; in test [3], 7.25%; in test [4] it was -4.7%; in test [5] it was 11.7%; in test [6] it was -6.6%.

Take `O=C(O)c1cc(Cl)ccc1[N+](=O)[O-]`: the growth inhibition in test [1] was 18.6%; in test [2], -11%; in test [3] it was 5.5%; in test [4] it was 7.65%; in test [5], 2.3%; in test [6] it was 11%.

Consider `O=C(CCC1CCCCC1)OCC1CCCO1` (stereo not given), for which the growth inhibition in test [1] was 42.1%; in test [2], 20.9%; in test [3] it was 41.1%; in test [4], 3.75%; in test [5], 24.6%; in test [6], 48.1%.

On to `CN(C)Cc1cc(C(C)(C)C)ccc1-c1ccc(C(C)(C)C)cc1CN(C)C`, for which the growth inhibition in test [1] was -42.4%; in test [2] it was -17.6%; in test [3] it was -39.5%; in test [4] it was 12.6%; in test [5], -31.2%; in test [6] it was -30.9%.

With `Nc1nc(=O)n(C2CCC(CO)O2)cc1F` (stereo not given), the growth inhibition was 34.7% in test [1]; 18.1% in test [2]; 16.2% in test [3]; -2.65% in test [4]; 10.5% in test [5]; 5.05% in test [6].

On to `CCCCCCCCCCCCCCC[N+](C)(C)C`, for which the growth inhibition in test [1] was 99.5% (active); in test [2], 99.3% (active); in test [3] it was 36.1%; in test [4], 99.2% (active); in test [5] it was 97.5% (active); in test [6], 99.5% (active).

For `c1ccc(C2OCCO2)cc1`, the growth inhibition is 4.05% in test [1]; -15.2% in test [2]; -6.7% in test [3]; 6.6% in test [4]; -0.2% in test [5]; 10.4% in test [6].
